Screen size: about 420,000 compounds; about 50,000 (12%) were called active. Roughly 26% stayed inconclusive and do not appear here. The sample holds actives, similar compounds and a random draw of the others, so the mix is not that of the screen. A number with no mark means an inactive call. Calls come from the whole dose curve; as a rule, active = well fitted inhibition curve with a large enough effect; inconclusive = small, poorly fitted or top-dose-only effect; inactive = flat fitted curve, though single readings scatter.
Assay: qHTS for Inhibitors of human tyrosyl-DNA phosphodiesterase 1 (TDP1): qHTS in cells in presence of CPT; note: nearly all actives have a fitted effect of over 55% in size
Details: chicken DT40 Tdp1-/-;hTDP1 cells + 20 nM CPT, ATP luminescence, 48 h; series mostly up to 46.2 µM; activity change, negative = growth inhibition: at the top concentration
Method in brief: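 Cell growth measured by CellTiter-Glo luminescence after a minimum 48 h, 37 C compound exposure with 20 nM CPT in Tdp1-knockout DT40 cells stably expressing hTDP1, seeded 400/well; qHTS titration format.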
% is set by controls: 0 for no effect and ±100 for the full control effect; potency is the fitted concentration of half-maximal effect.

SMILES | activity change, negative = growth inhibition [%] | Potency
O=C(O)c1ccc(/C=N/NC(=O)c2ccc(Br)cc2)cc1 | 0.528 | –
COc1ccc(N(CC(=O)Nc2ccc(C)cc2C)S(=O)(=O)c2ccccc2[N+](=O)[O-])c(OC)c1 | -27.2 | –
O=C(OCc1nc2ccccc2[nH]1)C1CCCCC1 | -15.7 | –
CC(C(=O)O)c1ccc(C2CCCCC2)c2ccccc12 (stereo unspecified) | 15.3 | –
CCN(CC(=O)NCc1cccs1)C(=O)c1ccc(OC)c(S(=O)(=O)N2CCOCC2)c1 | -0.26 | –
Cc1cccc(NC(=O)c2ccc([N+](=O)[O-])o2)c1 | – | 16.4 µM (active)
O=C(COC(=O)c1ccc(F)cc1)NCCCc1ccccc1 | -10.9 | –
O=C(CSc1nnc(SCc2ccc(Cl)cc2)s1)N/N=C/c1ccccc1Cl | – | 18.4 µM (active)
CC(C)c1ccc(Cc2nnc(NCCCO)[nH]c2=O)cc1 | 0.449 | –
C#Cc1ccc([C@@H]2C=C(C(=O)O)O[C@H](OCCCCO)C2)cc1 | -6.55 | –
CCCSC(=S)NC1CCS(=O)(=O)C1 (stereo unspecified) | – | 16.4 µM (active)
CN(CCC(=O)Nc1cc(S(=O)(=O)N(C)C)ccc1Cl)CC(=O)Nc1ccc(F)cc1 | 5.34 | –
Cc1noc(C)c1-c1nc(CSc2ccc(Cl)cc2)no1 | 8.49 | –
CCOC(=O)C1C(c2ccc(O)cc2)NC(=O)NC1(O)C(F)(F)F (stereo unspecified) | -3.04 | –
Cc1ccc2nc(C)c3c(c2c1)N(c1ccccc1)CC3 | – | 11.6 µM (active)
Cc1cc(CNC(=O)c2cccc([N+](=O)[O-])c2)c2ccccc2n1 | -21.3 | –
CN1CCc2c(sc3c2c(NCc2ccco2)nc2nnnn23)C1 | – | 29.1 µM (active)
Cc1cc(C)cc(-n2ccnc2SCC(=O)Nc2nc3ccccc3s2)c1 | – | 18.4 µM (active)
COc1cccc(CNC(=O)C2CC(=O)N(C3CCCCCCC3)C2)c1 (stereo unspecified) | -25.5 | –
COCCNC(=O)CN(Cc1ccco1)C(=O)CCC(=O)Nc1nccs1 | 1.07 | –
Cc1ccc(-c2cnc(C(O)c3cccc(C)c3C)[nH]2)cc1 (stereo unspecified) | -25.5 | –
C/C(=N\NS(=O)(=O)c1ccc(Cl)cc1)c1ccc(NC(=O)c2ccco2)cc1 | -3.84 | –
CCN1CCN(C(=O)C2CCN(S(=O)(=O)c3cc(Cl)ccc3Cl)CC2)CC1 | 3.59 | –
CC1CCN(c2ccc3c(c2)S(=O)(=O)c2cc(C(=O)O)ccc2C3=O)CC1 | 6.79 | –
CC1CCN(C(=O)C2CCN(S(=O)(=O)N3CCC4(CC3)OCCO4)CC2)CC1 | 9.32 | –
COc1ccc(NC(=O)c2cccc3c2C(=O)N(CC2CCCO2)C3)cc1OC (stereo unspecified) | – | 23.1 µM (active)

SMILES | activity change, negative = growth inhibition [%] | Potency
CC1(C)Cc2c(sc3nc4n(c(=N)c23)CCCCC4)CO1 | -7.87 | –
CN(C)CCn1c2c(c(SCC(=O)Nc3ccccc3C(F)(F)F)nc1=O)CCCC2 | -2.77 | –
O=[N+]([O-])c1ccccc1Nc1ccc(O)cc1 | -34.1 | –
CC1CCc2c(c3ccccc3[nH]c2=O)O1 (stereo unspecified) | 1.58 | –
COc1ccccc1CCC(=O)OCC(=O)N1CCN(S(=O)(=O)c2ccc(C)cc2C)CC1 | – | 25.9 µM (active)
CC(=NNC(N)=O)C1CC2CCC1CC2 (stereo unspecified) | 1.34 | –
C/C(=N\NC(=O)NC1CCCCC1)c1ccc(OC(F)F)cc1OC(F)F | – | 23.1 µM (active)
CC(=O)Nc1ccc(-c2ccnc3c2CC(C(=O)NC(C)C)O3)cc1 (stereo unspecified) | -23.4 | –
Cn1c2c(c(=O)n(C)c1=O)C(c1cccc(F)c1)C(C#N)=C(N)O2 (stereo unspecified) | 12.8 | –
COc1ccc2c(c1)c1ncn(Cc3ccccn3)c(=O)c1n2C | -5.08 | –
COc1cccc(C(=O)N2CCC(n3nccc3NC(=O)C3CCOC3)CC2)c1 (stereo unspecified) | 5.06 | –
Cc1nc(NC(=O)c2ccc3c(c2)OCCO3)ccc1Br | -15.7 | –
Cn1c(=O)n(C)c2cc(C(=O)Nc3ccc(Br)cc3)ccc21 | -17.5 | –
Cc1cc(Cl)ccc1C(=O)C1CCCN(C(=O)c2ccc3c(c2)OCO3)C1 (stereo unspecified) | – | 10.3 µM (active)
O=C1NC[C@@H](c2ccccc2)OC(=O)[C@H](Cc2ccc(F)cc2)CC/C=C/C[C@H]1CC(=O)N(CCO)Cc1ccccc1 | – | 16.4 µM (active)
O=C1[C@H]2[C@@H](c3ccc(C(F)(F)F)cc3)N[C@]3(CCCN(Cc4ccc(Br)cc4)C3=O)[C@H]2C(=O)N1Cc1ccccc1 | -21.3 | –
Cc1ccccc1NC(=O)c1c(NC(=O)c2ccccc2F)sc2c1CCC(C)C2 (stereo unspecified) | 6.23 | –
CC(C)C[C@H](NC(=O)N1CC(=O)Nc2ccccc21)C(=O)N[C@H](Cc1ccccc1)C(=O)O | 14.6 | –
CN1C[C@@H](CO)O[C@@H](n2cnc3c(N4CCN(CCO)CC4)ncnc32)C1 | -0.685 | –
CCCn1c(=N)n(CC(=O)c2ccc(Cl)c(Cl)c2)c2ccccc21 | – | 10.3 µM (active)
O=C(Nc1cccc(Cl)c1)c1cncn1-c1ccc(F)cc1 | -3.46 | –
O=C(CC12CC3CC(CC(C3)C1)C2)Nc1ccc2c(c1)COC2=O | – | 13 µM (active)
CC(Oc1ccc(Cl)cc1)C(=O)Nc1ncccn1 (stereo unspecified) | -7.6 | –
CCN(CC)C(=O)C1CCCN(Cc2cccc(Cl)c2)C1 (stereo unspecified) | -27.2 | –
COc1ccc(CNC(=O)COc2cccnc2[N+](=O)[O-])cc1 | -4.32 | –
Cc1ccc(Cl)cc1NC(=O)C(C)n1nnc2sc(-c3ccccc3)cc2c1=O (stereo unspecified) | -17.5 | –

SMILES | activity change, negative = growth inhibition [%] | Potency
CCCNC(=O)C1(C)CCCN(Cc2c(C)nn(-c3ccccc3)c2C)C1 (stereo unspecified) | -11.8 | –
CC(C)(C)NC(=O)CSc1nc(-c2ccc(F)cc2)cc(C(F)(F)F)n1 | – | 20.6 µM (active)
CC(=O)c1cccc(Nc2ccc3cc(S(=O)(=O)N4CCC(C)CC4)ccc3n2)c1 | – | 18.4 µM (active)
Cc1ccnc(SCC(N)=O)n1 | -14.1 | –
CC(C)CC(=O)c1c[nH]c(C(=O)NCc2ccccc2)c1 | 12.3 | –
Cc1ccccc1S(=O)(=O)N1[C@@H](c2cccc(Cl)c2)C(C(=O)OC(C)(C)C)=CC[C@H]1c1ccc(Cl)cc1 | – | 20.6 µM (active)
CCN(CC)S(=O)(=O)c1cccc(C(=O)NCC(=O)OCC(=O)NCc2ccccc2)c1 | -13.6 | –
Cc1ccc2nc(COc3ccccc3NC(=O)Nc3ccc(F)c(Cl)c3)cc(=O)n2c1 | – | 11.6 µM (active)
CCOC(=O)c1c(NC(=O)CSc2cn(CCNC(=O)c3cccc(C(F)(F)F)c3)c3ccccc23)sc2c1CCC2 | -11.3 | –
COc1ccc(NC(=O)CN(C)C(=O)CNC(=O)C2CCCCC2)cc1 | 4.05 | –
Cc1cc(OCCCN2CCN(Cc3ccccc3)CC2)ccc1[N+](=O)[O-] | – | 23.1 µM (active)
Cc1ccc(N2CCN(C(=O)CCc3c(C)nc4c(c3C)c(=O)n(C)c(=O)n4C)CC2)c(C)c1 | 20.1 | –
CCC(C)NC(=O)c1cc(Cl)ccc1OC (stereo unspecified) | -7.43 | –
O=C(COc1ccc([N+](=O)[O-])cc1)Nc1cccc(C(=O)Nc2ccccc2C(=O)O)c1 | 1.45 | –
O=C1C=CC(=O)N1c1ccc(N2CCCCC2)cc1 | – | 1.16 µM (active)
CC(=O)Nc1cccc(C(=O)OCC(=O)c2ccc3c(c2)OCO3)c1 | -0.904 | –
CCOC(=O)[C@H](CCc1ccccc1)N[C@@H](C)C(=O)N1CC2(C[C@H]1C(=O)O)SCCS2 | -0.389 | –
Cc1ccccc1-n1c(SCC(=O)Nc2cccc3ccccc23)nc(O)cc1=O | -1.44 | –
Cc1cc(C)nc(NC(=O)c2cccc([N+](=O)[O-])c2)c1 | 0.531 | –
COc1ccc(C)cc1N(CC(=O)N1CCCC1)S(=O)(=O)c1ccccc1 | 10 | –
O=C(NCc1ccco1)C1CCCN(S(=O)(=O)c2cccc3nonc23)C1 (stereo unspecified) | -10.4 | –
O=C(NNC(=O)c1ccc2ccccc2c1)c1ccc(Cl)cc1 | -9.35 | –
CCCN(CC1CC1)C(=O)COC(=O)c1ccc(C)cc1O | 6.29 | –
O=C1CCCCC1Sc1ccc(Cl)cc1[N+](=O)[O-] (stereo unspecified) | -11.8 | –
O=C(Cc1ccccc1)Nc1ccc(NC(=O)c2cccnc2)cc1 | -28 | –
CCOc1ccc(NC(=O)CSc2ncnc3c2sc2ccccc23)cc1 | -0.672 | –

SMILES | activity change, negative = growth inhibition [%] | Potency
Cc1c(C(=O)NCC(c2ccco2)N2CCCC2)oc2ccc(Cl)cc12 (stereo unspecified) | – | 20.6 µM (active)
CCOC(=O)c1c(C)[nH]c(C)c1S(=O)(=O)N(C)CC(=O)Nc1ccccc1C | -0.387 | –
COc1ccc2ccccc2c1/C=N/NC(=O)c1cc(C)[nH]n1 | – | 8.2 µM (active)
CCOC(=O)C1CCN(CC(=O)Nc2ccc(OC)c(S(=O)(=O)N3CCCCC3)c2)CC1 | -23.6 | –
Nc1ccccc1Sc1ccc(C(F)(F)F)cc1[N+](=O)[O-] | -16.5 | –
CCCCNC(=O)c1c[nH]c2ccc(S(=O)(=O)Nc3ccc(OCC)cc3)cc2c1=O | -22.1 | –
CC1CCN(C(=O)c2ccccc2NC(=O)Cc2ccccc2)CC1 | -0.159 | –
O=C1c2ccccc2S(=O)(=O)c2cc(N3CCN(c4ccccn4)CC3)ccc21 | -14.1 | –
Cc1csc2nc(O)c(C(=O)NCCN3CCOCC3)c(=O)n12 | 4.88 | –
CC(C)Cc1ccc(-c2cc3nc(NCc4cccc(Cl)c4)ccn3n2)cc1 | – | 20.6 µM (active)
Cc1ccccc1NC(=O)Cn1c(=O)n(Cc2ccco2)c(=O)c2ccc(C(=O)NC3CCCC3)cc21 | -7.3 | –
FC(F)(F)c1cccc(Nc2ncnc3ccccc23)c1 | – | 11.6 µM (active)
CC(=O)c1ccc(NC(=O)COc2ccccc2-c2nc(-c3ccccc3)no2)cc1 | 4.35 | –
CCOC(=O)c1sc(=S)n2c1[nH]c(=O)c1ccc(C(=O)OC)cc12 | – | 10.3 µM (active)
CSc1ccc(S(=O)(=O)N2CCC(C(=O)NCc3ccncc3)CC2)cc1 | 0.718 | –
CC(NS(=O)(=O)c1ccccc1)c1n[nH]c(=S)n1-c1ccccc1 (stereo unspecified) | 2.51 | –
Cc1ccc(-c2cccc([C@H]3[C@@H]4C=CC[C@@H](C)[C@@H]4C(=O)N3Cc3ccccc3)c2)cc1 | – | 14.6 µM (active)
Cc1cc(/C=N/Nc2ccc([N+](=O)[O-])cn2)c(C)n1-c1cccc(C(=O)O)c1 | -21.9 | –
CCCCN1C(=S)NC[C@@H]1C(C)CC (stereo partly specified) | -7.68 | –
Cc1ccc(C)c2[nH]c(=O)c(CCNC(=O)CC(C)C)cc12 | 10.6 | –
Cc1sc(NC(=O)C2=COCCO2)c(C#N)c1C | -13.9 | –
CC(C)c1c(C(=O)N/N=C/c2ccccc2C(=O)O)nnn1-c1nonc1N | 2.99 | –
COc1cccc(NC(=O)CN(C)CC(=O)c2c(N)n(Cc3ccccc3)c(=O)n(C)c2=O)c1 | -2.74 | –

Reference: PubChem BioAssay AID686979 (National Center for Advancing Translational Sciences (NCATS), 2013)
